Test results reported in ChEMBL document CHEMBL3988442, “University of Dundee, Small-Polar-MMV Screening Library” (2021).
Measured potencies and affinities stand elsewhere.

What follows are compounds tested against Protein translocase subunit SecA (Escherichia coli (strain K12)) (UniProt P10408) (assay: Assay to Identify E. coli SecA ATPase Inhibitors). Conditions: 30 µM.
Assay type: functional
Design: scale not given: direction of the effect not stated beside the values

Sequence of Protein translocase subunit SecA (Escherichia coli (strain K12)) (P10408 whole entry): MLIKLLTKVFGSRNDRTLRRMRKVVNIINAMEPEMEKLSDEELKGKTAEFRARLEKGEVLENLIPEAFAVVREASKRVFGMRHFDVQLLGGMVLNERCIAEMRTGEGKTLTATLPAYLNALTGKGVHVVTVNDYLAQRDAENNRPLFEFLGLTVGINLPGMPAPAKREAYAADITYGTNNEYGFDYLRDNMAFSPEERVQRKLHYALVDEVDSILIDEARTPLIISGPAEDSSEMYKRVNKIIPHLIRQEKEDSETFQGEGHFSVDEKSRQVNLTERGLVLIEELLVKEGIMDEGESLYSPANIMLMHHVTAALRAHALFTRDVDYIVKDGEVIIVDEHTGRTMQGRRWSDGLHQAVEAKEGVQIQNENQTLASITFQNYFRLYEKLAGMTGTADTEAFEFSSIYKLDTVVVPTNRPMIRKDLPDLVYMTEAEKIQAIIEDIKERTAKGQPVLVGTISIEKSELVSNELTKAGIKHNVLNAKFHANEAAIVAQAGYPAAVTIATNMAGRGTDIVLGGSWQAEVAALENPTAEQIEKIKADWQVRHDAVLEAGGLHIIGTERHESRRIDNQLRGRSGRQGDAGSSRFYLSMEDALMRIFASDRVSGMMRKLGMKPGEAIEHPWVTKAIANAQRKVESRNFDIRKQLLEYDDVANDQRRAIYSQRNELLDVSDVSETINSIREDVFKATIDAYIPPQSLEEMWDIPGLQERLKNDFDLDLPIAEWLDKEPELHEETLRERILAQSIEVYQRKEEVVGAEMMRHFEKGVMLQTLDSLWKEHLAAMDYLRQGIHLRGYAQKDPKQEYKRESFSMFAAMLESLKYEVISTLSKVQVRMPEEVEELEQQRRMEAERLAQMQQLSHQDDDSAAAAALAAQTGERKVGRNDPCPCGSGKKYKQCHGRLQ

Row | SMILES | Percent Effect [%]
1 | Cc1nn(CCO)c(C)c1CNC1CCC(C)(C)c2ccccc21 (stereo unspecified) | -3.92
2 | CSCC(=O)N1CCCC1c1noc(C2CC2)n1 (stereo unspecified) | -5.16
3 | Cc1cc(S(=O)(=O)Nc2cccc(-n3cccc3)c2)sc1C(=O)O | 1.39
4 | CNC(=O)[C@@H]1C[C@H]2CN(C(=O)c3ccco3)C[C@H]2N1C | -1.85
5 | O=C(Cc1ccccn1)N1CCC2(CC1)CC(Oc1ccccn1)CO2 (stereo unspecified) | -3.31
6 | CN(C)C(=O)[C@@H]1CCO[C@@H]2CCN(Cc3ccccc3)C[C@@H]21 | -1.18
7 | NC(=O)c1nc(COc2ccc3c(c2)OCO3)no1 | 2.5
8 | CNC(=O)c1cnc(/C=C/c2ccc(OC)c(O)c2)s1 | -3.24
9 | Cc1ccc([C@@H]2CN(S(=O)(=O)C(C)C)C[C@H]2N(C)C)cc1 | -6.03
10 | Cc1cc(C(=O)N2CCC3(CCCN(CC4CC4)C3=O)C2)c(C)n1C (stereo unspecified) | -5.53
11 | CCCN1CCC(NC(=O)c2ccc(F)cc2I)CC1 | -2.2
12 | COCCC(=O)N1CCC2(COCc3c(C)nc(NCC4CC4)nc32)C1 (stereo unspecified) | -1.4
13 | CN(Cc1ccco1)[C@@H]1CN(Cc2ccco2)[C@@H]2CCCO[C@H]12 | -1.09
14 | CC(C)c1n[nH]c(C(=O)Nc2ccncc2)c1Br | -1.59
15 | COc1ccc(-c2nc(CN3CC(n4nc(C)cc4C)C3)no2)cc1 | -4.78
16 | CCC(C(=O)NCc1ccncc1)N(c1cccc(C)c1)S(C)(=O)=O (stereo unspecified) | -2.54
17 | Cc1cc(C)n(C2CN(Cc3noc(-c4ccccc4)n3)C2)n1 | -4.45
18 | CC(O)CNCc1ccc(OCc2ccc3c(c2)OCCO3)cc1 (stereo unspecified) | 0.112
19 | Cc1cc(CNC(=O)N2CCN(c3ccccc3)CC2)no1 | -3.75
20 | O=c1[nH]c2c(c(=O)n1C1CCCCC1)CCC2NCCc1ccccc1 (stereo unspecified) | -2.86
21 | O=C(c1ccc(C2CCCO2)s1)N1Cc2ccccc2C1 (stereo unspecified) | -2.89

Each compound was assayed against T1, Ubiquitin-activating enzyme e1, putative (Leishmania donovani (strain BPK282A1)) (UniProt E9BSI1) (assay: Leishmania donovani Ubiquitin Activating Enzyme (LdE1)). Conditions: 30 µM.
T1 sequence (whole entry): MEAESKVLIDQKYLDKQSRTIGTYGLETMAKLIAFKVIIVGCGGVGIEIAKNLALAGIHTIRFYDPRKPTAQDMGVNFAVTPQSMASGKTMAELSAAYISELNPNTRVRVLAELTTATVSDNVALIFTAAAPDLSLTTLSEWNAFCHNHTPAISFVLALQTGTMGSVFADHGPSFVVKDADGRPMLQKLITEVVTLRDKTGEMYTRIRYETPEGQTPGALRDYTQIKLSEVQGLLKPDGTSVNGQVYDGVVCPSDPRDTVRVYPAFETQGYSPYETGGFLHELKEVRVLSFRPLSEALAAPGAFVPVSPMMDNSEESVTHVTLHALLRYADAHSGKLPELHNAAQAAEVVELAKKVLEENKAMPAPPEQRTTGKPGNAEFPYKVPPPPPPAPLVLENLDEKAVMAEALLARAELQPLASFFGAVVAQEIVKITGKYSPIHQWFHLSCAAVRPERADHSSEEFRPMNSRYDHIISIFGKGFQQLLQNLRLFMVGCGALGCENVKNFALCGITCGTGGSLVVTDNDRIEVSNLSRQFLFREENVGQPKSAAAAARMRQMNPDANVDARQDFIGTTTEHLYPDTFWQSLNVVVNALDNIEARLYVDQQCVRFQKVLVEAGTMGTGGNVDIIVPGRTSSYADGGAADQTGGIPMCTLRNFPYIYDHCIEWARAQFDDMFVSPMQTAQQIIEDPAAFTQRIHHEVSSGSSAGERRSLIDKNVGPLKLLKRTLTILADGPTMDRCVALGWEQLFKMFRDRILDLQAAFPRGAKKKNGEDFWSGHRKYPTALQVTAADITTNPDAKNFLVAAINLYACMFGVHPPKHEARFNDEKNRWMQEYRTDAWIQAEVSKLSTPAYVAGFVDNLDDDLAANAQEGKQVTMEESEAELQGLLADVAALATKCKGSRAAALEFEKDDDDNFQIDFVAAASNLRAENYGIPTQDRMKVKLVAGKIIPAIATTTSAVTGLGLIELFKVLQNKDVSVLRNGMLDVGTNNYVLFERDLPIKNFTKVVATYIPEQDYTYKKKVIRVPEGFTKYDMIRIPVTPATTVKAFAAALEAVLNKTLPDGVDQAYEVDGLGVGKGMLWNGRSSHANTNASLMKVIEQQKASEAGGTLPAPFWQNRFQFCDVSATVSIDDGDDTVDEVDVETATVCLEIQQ
Assay type: functional
Design: scale not given: direction of the effect not stated beside the values

Row | SMILES | Percent Effect [%]
22 | Cn1cc(CC2CCN(C(=O)NCc3cn4ccsc4n3)C2)cn1 (stereo unspecified) | 13.2
23 | COc1cc(C(=O)N(CCC#N)Cc2ccccn2)cc(OC)c1C | -2.67
24 | CN(Cc1cccnc1)C1CC2(CCN(c3ccccn3)CC2)C1 | 13.3
25 | Cc1cc(NC(=O)N2CCN(c3nc(C)c(C)s3)CC2)no1 | -2.7
26 | CN(C)CCCNC(=O)c1cc(Br)c2c(c1)OCCO2 | 5.33
27 | O=C(Cn1nc2c(cc1=O)CCCC2)N[C@@H](C(=O)O)c1ccccc1 | 9.33
28 | Cc1cnn(CC2CN(c3cnc4ccccc4n3)CCO2)c1 (stereo unspecified) | 15.2
29 | CNC(=O)[C@H]1C[C@@H]2CN(C(=O)c3cscn3)C[C@@H]2N1S(C)(=O)=O | 5.33
30 | Cn1cc(CN2C[C@@H]3COC[C@]3(C(=O)NCc3ccccn3)C2)cn1 | 5.33
31 | CCn1c(Nc2ccccc2OC)nc2c(C)nn(C)c2c1=O | 6.67
32 | Cc1ccc(CNCc2nnc3n2CC(C(F)(F)F)CC3)cc1 (stereo unspecified) | 18.9
33 | O=c1[nH]c2c(c(=O)n1C1CCCCC1)CCC2Nc1ccccc1 (stereo unspecified) | -4
34 | Cc1ccc(C)c(C(NC(=O)C2CC2)c2cccnc2)c1 (stereo unspecified) | 18.2
35 | Cc1cc(N2CCN(CC(=O)N(C)C)CC2)nc(-c2ccncc2)n1 | 23.7
36 | c1cc(OCc2ccc3c(c2)OCCO3)ccc1CNC1CC1 | 0
37 | CN(Cc1ccccn1)C1CC2(CCN(Cc3cccnc3)CC2)C1 | 13.3
38 | Cc1ccc(CNC(=O)N(Cc2ccccc2F)C2CC2)cn1 | 2.67
39 | O=C(NC1CCC1)[C@@H]1CCO[C@@H]2CCN(CCc3ccccc3)C[C@H]21 | 16.2
40 | c1ccc2sc(N3CCOC(Cn4cccn4)C3)nc2c1 (stereo unspecified) | 13.5
41 | Cc1nn(CCO)c(C)c1CNC1CCC(C)(C)c2ccccc21 (stereo unspecified) | 8

Row | SMILES | Percent Effect [%]
42 | CSCC(=O)N1CCCC1c1noc(C2CC2)n1 (stereo unspecified) | 10.7
43 | Cc1cc(S(=O)(=O)Nc2cccc(-n3cccc3)c2)sc1C(=O)O | 0
44 | CNC(=O)[C@@H]1C[C@H]2CN(C(=O)c3ccco3)C[C@H]2N1C | 2.67
45 | O=C(Cc1ccccn1)N1CCC2(CC1)CC(Oc1ccccn1)CO2 (stereo unspecified) | 10.7
46 | CN(C)C(=O)[C@@H]1CCO[C@@H]2CCN(Cc3ccccc3)C[C@@H]21 | 2.7
47 | NC(=O)c1nc(COc2ccc3c(c2)OCO3)no1 | 9.33
48 | CNC(=O)c1cnc(/C=C/c2ccc(OC)c(O)c2)s1 | 5.41
49 | Cc1ccc([C@@H]2CN(S(=O)(=O)C(C)C)C[C@H]2N(C)C)cc1 | 13.5
50 | Cc1cc(C(=O)N2CCC3(CCCN(CC4CC4)C3=O)C2)c(C)n1C (stereo unspecified) | 5.48
51 | CCCN1CCC(NC(=O)c2ccc(F)cc2I)CC1 | 18.1
52 | COCCC(=O)N1CCC2(COCc3c(C)nc(NCC4CC4)nc32)C1 (stereo unspecified) | 13.3
53 | CN(Cc1ccco1)[C@@H]1CN(Cc2ccco2)[C@@H]2CCCO[C@H]12 | 2.67
54 | CC(C)c1n[nH]c(C(=O)Nc2ccncc2)c1Br | 7.59
55 | COc1ccc(-c2nc(CN3CC(n4nc(C)cc4C)C3)no2)cc1 | -5.2
56 | CCC(C(=O)NCc1ccncc1)N(c1cccc(C)c1)S(C)(=O)=O (stereo unspecified) | 2.67
57 | Cc1cc(C)n(C2CN(Cc3noc(-c4ccccc4)n3)C2)n1 | -7.79
58 | CC(O)CNCc1ccc(OCc2ccc3c(c2)OCCO3)cc1 (stereo unspecified) | 10.5
59 | Cc1cc(CNC(=O)N2CCN(c3ccccc3)CC2)no1 | 5.41
60 | O=c1[nH]c2c(c(=O)n1C1CCCCC1)CCC2NCCc1ccccc1 (stereo unspecified) | 1.33
61 | O=C(c1ccc(C2CCCO2)s1)N1Cc2ccccc2C1 (stereo unspecified) | -2.7
